# PubChem BioAssay (NCI)
# This is part of a sample that, as a whole, favours compounds with a hit. Of some 83,000 tested, about 20% had one in any assay.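 Single-concentration screen, 48 h exposure, 96-well plates. Endpoint: percent growth. Below 10 = active.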 Calls of active or inactive are those of the source.
# System: NCI-H226 lung
# Assay: NCI-60 one-dose screen, 48 h (100 = growth as untreated, 0 = no growth, -100 = all killed)
# Conditions: 10 µM unless noted
# Protocol: Growth inhibition of the NCI-H226 human Non-Small Cell Lung tumor cell line is measured as a screen for anti-cancer activity. Cells are grown in 96 well plates and exposed to the test compound for 48 hours. Compounds are tested at a single concentration, which is 10^-5 M for most compounds. The reported endpoint is percent growth (GI% or GIPRCNT), where numbers from 0 - 100% represent growth inhibition, and numbers from -100% - 0 represent cell death. For example, a value of 40 represents 60% growth inhibition. A value of 0 means no net growth occurred over the course of the experiment. A value of -40 indicates 40% of cells at the beginning of the experiment died by the end of the experiment. A value of -100 means all cells are dead at the end of the experiment.
# NCI-60 Human Tumor Cell Lines Screen was performed using the standard one-dose NCI protocol, which is described in more detail at https://dtp.cancer.gov/discovery_development/nci-60/default.htm.
# Compounds with GIPRCNT values below 10 were considered active. Activity score was based on GIPRCNT using the following formula: […]
# Score is 0 for GIPRCNT values of 100 or above, 50 for GIPRCNT values of 0, and 100 for GIPRCNT values of -100.
row,SMILES,growth
1,O=C(Cc1c(F)cccc1Cl)Nc1ccc(S(=O)(=O)Nc2ncccn2)cc1,99.4% (inactive)
2,CCOC(=O)CC(C#N)(CC(=O)OCC)C(=O)OCC,94.5% (inactive)
3,COc1ccc(OC)c(/C=C2\Oc3cc(OCCN4CCCC4)ccc3C2=O)c1,104% (inactive)
4,COc1cccc(-c2nc3sccn3c2-c2ccnc(NCCNS(=O)(=O)c3ccccc3)n2)c1,43.1% (inactive)
5,O=C(/C=C/CN1CCCCC1)Nc1cc2c(Nc3ccc(F)c(Cl)c3F)ncnc2cc1OCCOC(F)F,28.6% (inactive)
6,CCn1c(=O)c2c(=O)c3c4c(oc3oc2c2ccccc21)C(=O)c1ccccc1C4=O,99.4% (inactive)
7,O=C(Nc1ccc(I)cc1)c1cccc([N+](=O)[O-])c1O,20.5% (inactive)
8,CCO/C=N/NC(=O)c1ccncc1,106% (inactive)
9,c1ccc2c(c1)Oc1ccccc1C2C1c2ccccc2Oc2ccccc21,103% (inactive)
10,Cc1oc2nc[nH]c(=O)c2c1C(=O)/C=C/c1ccc(Cl)cc1,94% (inactive)
11,CCCC1OC(c2ccc(C(C)C)cc2)OCC1CC (stereo not given),100% (inactive)
12,O=C(Nc1ccc(Cl)cc1)c1cc(-c2ccc(F)cc2)c2sc(=O)[nH]c2n1,11.6% (inactive)
13,COc1cccc(NC(=O)Cn2cc3c(=O)oc4ccccc4c3n2)c1,104% (inactive)
14,CCNC(=O)CCCCC(=O)c1c(C)[nH]c(/C=C2\N=C(c3ccc[nH]3)C=C2OC)c1C,65.7% (inactive)
15,NC(CC(N)C(=O)O)C(=O)O (stereo not given),103% (inactive)
16,COc1cc(C2C3=C(COC3=O)Nc3c2ccc2c3CCCC2)cc2c1OCO2 (stereo not given),-5.06% (active)
17,COc1ccc(-c2nnc(COc3ccc(NC(=O)Nc4ccc(Cl)c(C(F)(F)F)c4)cc3F)o2)cc1,33.5% (inactive)
18,O=S=Nc1ccc([N+](=O)[O-])cc1,108% (inactive)
19,CNC(C)=O,95.1% (inactive)
20,CCCCCCOc1ccc(C2(Cl)c3ccccc3N(C)c3ccccc32)cc1,29.5% (inactive)

row,SMILES,growth
1,O=P([O-])(O)OP(=O)([O-])O.[NH-][C@H]1CCCC[C@@H]1[NH-].[OH-].[OH-].[Pt+4],108% (inactive)
2,COc1ccc(/C=C/c2nc(N3CCOCC3)c3cc(F)c(F)cc3n2)cc1OC,33.2% (inactive)
3,COc1cc(-c2nc(-c3nc4ccccc4[nH]3)cc3c2[nH]c2ccccc23)cc(OC)c1OC,72.6% (inactive)
4,COC1=CC(c2ccc[nH]2)=N/C1=C\c1[nH]c(C)c(C(=O)CCCCC(=O)Nc2ccccc2)c1C,44.1% (inactive)
5,Cn1c(C(N)=O)cc2c1-c1nc(NC3CCCCC3)ncc1CCC2,70.9% (inactive)
6,CNC(=O)c1cc(Oc2ccc3c(c2)sc2nc(-c4ccc(Cl)cc4)cn23)ccn1,38.9% (inactive)
7,Nc1nc(Cl)c2c(ncn2Cc2ccc(CCl)cc2)n1,94.5% (inactive)
8,COc1ccc(-c2nc3sccn3c2-c2ccnc(NCCCNS(=O)(=O)c3ccc4ccccc4c3)n2)cc1,62% (inactive)
9,OCc1c(-c2ccccc2)nc2sccn12,106% (inactive)
10,CC/C=C\C[C@H]1C/C=C2/C(=O)C(Cl)=C[C@@H]2C/C=C\CCCC(=O)O1,-11% (active)
11,CCN1C(=O)N(CC)C2Nn3c(s/c(=C\c4cccc(F)c4)c3=O)=NC21 (stereo not given),96.1% (inactive)
12,O=C(O)C(Cc1ccccc1)N1C(=O)/C(=C/C(Cl)=C/c2ccc([N+](=O)[O-])cc2)SC1=S (stereo not given),71.2% (inactive)
13,CC(=O)Nc1nc(C(=O)N2N=C(C)/C(=C/c3ccccc3)C2=O)cs1,107% (inactive)
14,O=C(O)Cc1ccc2c(c1)Cc1cccnc1O2,91.7% (inactive)
15,Cc1ccc2c(c1)C(C)Cc1c(N(C)C)ncnc1N2C (stereo not given),81.8% (inactive)
16,CCN(CC)CCCNc1nc(C)cc(Nc2ccc3nc(C)cc(N)c3c2)n1,104% (inactive)
17,COc1cccc(/C=C2\SC(N3CCN(c4ccccn4)CC3)=NC2=O)c1,108% (inactive)
18,COc1cc(NS(C)(=O)=O)ccc1Nc1c2ccc([N+](=O)[O-])cc2nc2c(C)cccc12,-23.6% (active)
19,O=C1c2ccccc2C(=O)c2c1oc1oc3c(c(=O)c21)c(=O)n(-c1ccccc1)c1ccccc31,86.3% (inactive)
20,COc1cc(NC(=O)c2cc3ccccc3nc2Nc2ccc(F)cc2)cc(OC)c1OC,43% (inactive)
